In PubChem BioAssay AID1159580 (chemical genetic matrix, 2015):
Out of some 5,500 compounds screened, about 2,000 (36%) were called active. Inconclusive results (about 18%) are left out. No stated cut-off is given here; in the data, active means normalized growth mostly below about 0.91 (no sharp cut-off); inconclusive means no clear call, values can overlap the other calls; inactive means mostly above about 0.92. Some of the results follow.

Assay: chemical genetic growth profiling, strain panel (AID 1159580);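 further: tested at 20 µM; growth read once vehicle control cultures reached saturation at 30 °C; 1 = growth at the plate median or of vehicle wells; lower values mean less growth of the strain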
Conditions: S. cerevisiae deletion strains, growth OD

Measured: normalized growth

Nc1ncnc2c1ncn2C1OC2COP(O)(=S)O[C@@H]2[C@@H]1O (some centres undefined)
inactive: locus YAL013W, strain DEP1, hits give low values 1.01 | locus YAL040C, strain CLN3, hits give low values 1.01 | locus YDR150W, strain NUM1, hits give low values 1.02 | locus YDR363W, strain ESC2, hits give low values 0.99 | locus YER002W, strain NOP16, hits give low values 0.989 | locus YGR078C, strain PAC10, hits give low values 1 | locus YJR075W, strain HOC1, hits give low values 0.997 | locus YNL128W, strain TEP1, hits give low values 1.01 | locus YNL153C, strain GIM3, hits give low values 1.03 | locus YNL175C, strain NOP13, hits give low values 1.03 | locus YNL197C, strain WHI3, hits give low values 1.02 | locus YNL224C, strain SQS1, hits give low values 1.02 | locus YOR083W, strain WHI5 (second series), hits give low values 0.997 | locus YPL241C, strain CIN2, hits give low values 1.01
